The values below come from PubChem BioAssay.

The structures appear in SMILES notation. Calls of active or inactive are those of the source.

The subject of experiment [1] is Wnt5a (protein binding on small-molecule microarray). The experiment can be described thus: small molecules binding Wnt5a protein – biophysical, small-molecule microarray, 635/667 nm fluorescence, primary screen (AID 1142).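 Further: fluorescence read at 667 nm with signal to noise per printed feature.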 The note with it: 635 nm fluorescence, higher = more signal.
Experiment [2] can be described thus: ATP-based viability of Huh7 replicon cells – cell-based, CellTiter-Glo luminescence, basal, 48 h, cytotoxicity control for HCV replication inhibitor project, primary screen (AID 1143).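 Further: Huh7 hepatoma cells carrying a hepatitis C replication reporter with no stimulus; test concentration not given here.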 Particulars: higher = more signal, called active from +8 up or from −8 down.
The nature of experiment [3]: basal CRE-LacZ reporter activity in PC12 – cell-based, unstimulated, primary screen (AID 1145). The note with it: no forskolin, luminescence, 4.5 h, higher = more signal, called active from +8 up or from −8 down.
Experiment [4] is described as follows: forskolin-driven CRE-LacZ activity in PC12 – cell-based, CRE-LacZ reporter, forskolin-stimulated, primary screen (AID 1146).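 Further: PC12 cells with 6xCRE LacZ reporter stimulated by forskolin 10 µM; beta-galactosidase reporter signal reflecting CREB driven transcription.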 Particulars: luminescence, 4.5 h, higher = more signal, called active from +8 up or from −8 down.
Experiment [5] addresses Streptavidin (Streptomyces avidinii) (UniProt P22629). The experiment can be described thus: compounds binding control protein streptavidin – biophysical, small-molecule microarray, 635/667 nm fluorescence, artefact control for SMM compound annotation, primary screen (AID 1147).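 Further: signal reflects streptavidin binding to arrayed compounds as a control protein.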 Particulars: higher = more signal.
Experiment [6] in a line: probe aInhba binding on compound microarray – biochemical, small-molecule microarray, 635/667 nm fluorescence, primary screen (AID 1148).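 Further: score merges 667nm spot fluorescence with signal-to-noise for antibody binding to printed compounds.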 Particulars: higher = more signal.
Experiment [7] has as its target Torsin-1A (Homo sapiens) (UniProt O14656). The experiment can be described thus: TOR1A wild-type binding on microarray – cell lysate, small-molecule microarray, lysate, 635/667 nm, primary screen (AID 1149). Particulars: COS7 hTOR1A-WT lysate, 635 nm fluorescence, higher = more signal.
Experiment [8] shares this target. The experiment can be described thus: torsin A mutant lysate binding on microarrays – cell lysate, small-molecule microarray, COS7 lysate, 635/667 nm fluorescence, primary screen (AID 1150).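 Further: score pools 667 nm emission and signal to noise measuring lysate protein binding.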 Particulars: COS7 hTOR1A mutant lysate, 635 nm fluorescence, higher = more signal.
Experiment [9] has as its system Sonic hedgehog protein (Shh). The experiment can be described thus: Sonic hedgehog microarray binding compounds – biochemical, small-molecule microarray, 635/667 nm fluorescence, primary screen (AID 1151).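 Further: Shh protein binding to compounds spotted on small-molecule microarray slides; score combines spot fluorescence intensity with signal-to-noise across triplicate slides.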 Particulars: 635 nm fluorescence, higher = more signal.
The nature of experiment [10]: optical density shifts of acrAB sulA E. coli – strain DRC41, OD650, 48 h, E. coli filamentation inducer project, primary screen (AID 1152).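 Further: E. coli MC1000 strain DRC41 lacking acrAB efflux pump and sulA.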 Particulars: higher = more signal, called active from +8 up or from −8 down.
Experiment [11] is described as follows: probe aLefty1 binding on compound microarray – biochemical, small-molecule microarray, 635/667 nm fluorescence, primary screen (AID 1153).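 Further: score merges spot fluorescence with signal-to-noise ratio from the scanned slide images.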 Particulars: higher = more signal.
Experiment [12] can be described thus: plasmodial surface anion channel blockers, osmotic lysis – cell-based, P. falciparum Indochina, OD700, 1 h, primary screen (AID 1154). Particulars: P. falciparum Indochina infected RBC osmotic lysis, higher = more signal, called active from +8 up or from −8 down.
A short description of experiment [13]: plasmodial surface anion channel blockers, osmotic lysis – cell-based, P. falciparum Indochina, OD700, 2 h, primary screen (AID 1155).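 Further: lysis reports solute entry through the parasite surface anion channel PSAC.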 Particulars: P. falciparum Indochina infected erythrocytes, higher = more signal, called active from +8 up or from −8 down.
Experiment [14] can be described thus: changes in parasitized red cell lysis, either direction – P. falciparum Indochina, OD700, 3 h, PSAC antagonist project, primary screen (AID 1156). Particulars: P. falciparum-infected erythrocytes, osmotic lysis, higher = more signal, called active from +8 up or from −8 down.
A short description of experiment [15]: plasmodial surface anion channel blockers, osmotic lysis – cell-based, P. falciparum Indochina, OD700, 18 h, primary screen (AID 1157). The note with it: P. falciparum Indochina infected erythrocytes, osmotic lysis OD700, 18 h; higher = more signal, called active from +8 up or from −8 down.
Experiment [16] is described as follows: S6 kinase pathway phospho-S6 level changes – cell-based, A549, cytoblot, luminescence, serum-stimulated, primary screen (AID 1158).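 Further: serum-stimulated A549 lung adenocarcinoma cells; signal is phosphorylated S6 detected by cytoblot immunostaining with HRP secondary.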 Particulars: 5 h, higher = more signal.
In experiment [17] the target is NADPH oxidase 2 (Homo sapiens) (UniProt P04839). The experiment can be described thus: compounds shifting NOX2 Amplex Red fluorescence – cell-based, HEK293-NOX2, PMA-stimulated, NOX inhibitor project, primary screen (AID 1159). Further: test concentration not given here. The note with it: 45 min, higher = more signal, called active from +8 up or from −8 down.
NADPH oxidase 2 (Homo sapiens), sequence (P04839 whole entry, looked up): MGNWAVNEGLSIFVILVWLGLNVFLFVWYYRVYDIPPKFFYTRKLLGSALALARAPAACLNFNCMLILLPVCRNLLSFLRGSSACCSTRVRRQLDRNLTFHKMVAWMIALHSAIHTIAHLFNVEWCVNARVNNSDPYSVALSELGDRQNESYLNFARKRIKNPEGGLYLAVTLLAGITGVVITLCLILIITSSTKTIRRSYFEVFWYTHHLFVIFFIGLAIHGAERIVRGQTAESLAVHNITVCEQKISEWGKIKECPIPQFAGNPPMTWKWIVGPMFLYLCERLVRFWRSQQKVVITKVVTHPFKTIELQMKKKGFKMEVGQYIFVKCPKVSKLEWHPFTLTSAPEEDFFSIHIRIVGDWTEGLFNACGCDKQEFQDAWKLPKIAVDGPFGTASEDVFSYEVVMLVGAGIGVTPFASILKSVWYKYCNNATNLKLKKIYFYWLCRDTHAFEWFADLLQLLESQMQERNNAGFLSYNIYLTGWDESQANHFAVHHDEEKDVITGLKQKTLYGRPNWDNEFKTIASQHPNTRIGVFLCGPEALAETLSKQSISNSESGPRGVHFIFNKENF
The target in experiment [18] is NADPH oxidase 4 (Homo sapiens) (UniProt Q9NPH5). In words: compounds shifting NOX4 Amplex Red fluorescence – cell-based, HEK293-NOX4, tetracycline-induced, NOX inhibitor project, primary screen (AID 1160). Particulars: HEK293-NOX4, Amplex Red H2O2 fluorescence, 45 min; higher = more signal, called active from +8 up or from −8 down.
NADPH oxidase 4 (Homo sapiens), sequence (Q9NPH5 whole entry, looked up): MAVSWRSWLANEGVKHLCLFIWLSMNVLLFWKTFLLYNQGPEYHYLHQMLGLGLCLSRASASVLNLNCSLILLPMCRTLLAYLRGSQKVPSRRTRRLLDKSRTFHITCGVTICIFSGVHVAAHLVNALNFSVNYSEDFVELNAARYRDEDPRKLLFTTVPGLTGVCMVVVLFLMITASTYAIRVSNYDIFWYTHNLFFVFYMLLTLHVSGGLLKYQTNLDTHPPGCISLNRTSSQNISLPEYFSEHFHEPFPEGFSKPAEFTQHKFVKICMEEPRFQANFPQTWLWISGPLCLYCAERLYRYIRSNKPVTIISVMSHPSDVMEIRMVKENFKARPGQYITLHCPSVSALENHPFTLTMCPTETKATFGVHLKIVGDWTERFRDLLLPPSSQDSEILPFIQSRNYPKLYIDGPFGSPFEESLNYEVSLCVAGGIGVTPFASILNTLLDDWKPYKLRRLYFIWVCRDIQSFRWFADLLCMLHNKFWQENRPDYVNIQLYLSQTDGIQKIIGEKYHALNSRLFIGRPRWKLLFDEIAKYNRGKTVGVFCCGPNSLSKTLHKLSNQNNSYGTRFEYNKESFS
The target of experiment [19] is NADPH oxidase 5 (Homo sapiens) (UniProt Q96PH1). The experiment can be described thus: compounds shifting NOX5 Amplex Red fluorescence – cell-based, HEK293-NOX5, NOX inhibitor project, primary screen (AID 1161). The note with it: HEK293-NOX5, ionomycin, 45 min, higher = more signal.
NADPH oxidase 5 (Homo sapiens), sequence (Q96PH1 whole entry, looked up): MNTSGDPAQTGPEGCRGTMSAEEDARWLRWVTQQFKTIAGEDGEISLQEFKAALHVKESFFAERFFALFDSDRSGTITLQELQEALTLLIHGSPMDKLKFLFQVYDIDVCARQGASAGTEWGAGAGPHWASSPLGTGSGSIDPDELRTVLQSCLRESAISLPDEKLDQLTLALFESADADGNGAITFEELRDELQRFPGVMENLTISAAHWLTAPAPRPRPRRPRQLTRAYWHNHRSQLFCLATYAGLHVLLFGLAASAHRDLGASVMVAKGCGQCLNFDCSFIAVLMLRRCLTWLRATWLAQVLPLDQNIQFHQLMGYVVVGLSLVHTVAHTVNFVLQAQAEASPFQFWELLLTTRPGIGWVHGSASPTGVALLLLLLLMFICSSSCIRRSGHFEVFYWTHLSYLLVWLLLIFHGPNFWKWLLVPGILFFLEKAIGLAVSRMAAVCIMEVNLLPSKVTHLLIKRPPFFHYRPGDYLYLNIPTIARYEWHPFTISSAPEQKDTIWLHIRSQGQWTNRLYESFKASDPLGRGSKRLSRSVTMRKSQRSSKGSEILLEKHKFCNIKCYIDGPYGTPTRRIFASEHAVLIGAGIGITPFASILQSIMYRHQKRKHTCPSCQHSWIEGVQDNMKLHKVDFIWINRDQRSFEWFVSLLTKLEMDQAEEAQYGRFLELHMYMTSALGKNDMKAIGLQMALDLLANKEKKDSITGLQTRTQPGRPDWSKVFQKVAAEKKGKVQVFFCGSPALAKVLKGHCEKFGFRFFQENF
Experiment [20] can be described thus: compound effects on lung adenocarcinoma cell viability – A549, calcein-AM fluorescence, 48 h, basal, profiling panel (AID 1162). Further: test concentration not given here. Particulars: higher = more signal.

Streptavidin (Streptomyces avidinii), sequence (P22629 whole entry, looked up): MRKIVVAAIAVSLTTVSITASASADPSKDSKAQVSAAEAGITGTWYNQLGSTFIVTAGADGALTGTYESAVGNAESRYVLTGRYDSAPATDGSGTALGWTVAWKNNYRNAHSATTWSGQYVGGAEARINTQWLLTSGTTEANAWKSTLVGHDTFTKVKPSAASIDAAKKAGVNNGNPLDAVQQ
Torsin-1A (Homo sapiens), sequence (O14656 whole entry, looked up): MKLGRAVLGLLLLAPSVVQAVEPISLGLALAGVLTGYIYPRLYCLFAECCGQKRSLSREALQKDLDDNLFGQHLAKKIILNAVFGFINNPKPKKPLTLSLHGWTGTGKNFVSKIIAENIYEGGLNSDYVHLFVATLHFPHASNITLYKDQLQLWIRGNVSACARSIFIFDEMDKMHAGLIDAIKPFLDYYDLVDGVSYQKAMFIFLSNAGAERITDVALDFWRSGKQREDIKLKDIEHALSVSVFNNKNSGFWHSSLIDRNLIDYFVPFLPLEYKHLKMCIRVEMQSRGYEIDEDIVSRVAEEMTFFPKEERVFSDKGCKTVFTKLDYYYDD

On to `C=C(C(=O)CC[C@@H](OC(C)=O)c1ccccc1OCCO)C(C)C`, for which the composite z-score is 0.235 in experiment [1]; -0.965 in experiment [5]; -0.0791 in experiment [6]; 0.964 in experiment [7]; -0.353 in experiment [8]; 1.09 in experiment [9]. This compound also registered a composite z-score in experiment [11] of -0.29. The z-score is -4.89 (inactive) in experiment [2]; 3.88 (inactive) in experiment [3]; -1.21 (inactive) in [4]; 1.19 (inactive) in [10]; 0.425 (inactive) in experiment [12]; 0.279 (inactive) in experiment [13]. Moreover, the z-score in experiment [14] was -1.49 (inactive); in [15], 0.479 (inactive); in experiment [16], -0.258; in [17], 1.24 (inactive); in [18], -0.759 (inactive); in experiment [19] it was -2.43. The z-score in experiment [20] was -0.646.
As for `COc1ccc([Si](C)(C)[C@@H]2[C@@H](CC(=O)N3CCC[C@H]3CO)O[C@]3(C(=O)N(Cc4ccc(N5CCC5=O)cc4)c4ccccc43)[C@H]2C)cc1`, the composite z-score came out at 0.0507 in experiment [1]; 0.761 in experiment [5]; 0.027 in [6]; 0.572 in [7]; 0.409 in [8]; 1.55 in experiment [9]. Besides, the composite z-score in experiment [11] is 0.156. Further, the z-score in [2] is -1.8 (inactive); in experiment [3], 0.861 (inactive); in experiment [4] it was -1.19 (inactive); in experiment [10], 0.436 (inactive); in experiment [12], 7.47 (inactive); in [13], 1.49 (inactive). Moreover, the z-score in experiment [14] is -0.836 (inactive); in experiment [15], 0.77 (inactive); in [16], 0.127; in [17], 2.99 (inactive); in [18] it was 1.58 (inactive); in [19], 4.86. Further, the z-score in experiment [20] was -0.639.
`COC(=O)c1c2oc(c1C(=O)OC)C(=O)N[C@@H](C(C)C)Cn1nncc1C1(CCCCC1)NC(=O)N[C@H](CO)CC2`: the composite z-score in experiment [1] is -0.0906; in experiment [5] it was 0.235; in experiment [6] it was -0.195; in [7], 0.217; in experiment [8] it was -0.422; in [9], -0.0256. Moreover, in experiment [11], the composite z-score is -0.235. The z-score was -0.475 (inactive) in [2]; 1.44 (inactive) in experiment [3]; -0.575 (inactive) in [4]; 3.17 (inactive) in experiment [10]; 1.05 (inactive) in [12]; 1.49 (inactive) in [13]. Also, the z-score in experiment [14] is 0.168 (inactive); in [15], 1.41 (inactive); in [16], 0.651; in experiment [17] it was 0.234 (inactive); in experiment [18], 0.991 (inactive); in [19], -0.162. Moreover, the z-score in experiment [20] is 2.55.
For the compound `O=C(O)[C@H]1C[C@H]2C(=O)N[C@@H](Cc3ccccc3)C(=O)N2[C@H]1c1ccc(O)cc1`, the composite z-score is 0.0525 in [1]; -0.0681 in experiment [5]; 0.0228 in experiment [6]; 0.563 in experiment [7]; 0.458 in [8]; 1.24 in experiment [9]. In experiment [11], this compound had a composite z-score of -0.0162. In addition, the z-score is -0.423 (inactive) in experiment [2]; 0.826 (inactive) in experiment [3]; -0.83 (inactive) in experiment [4]; 0.763 (inactive) in experiment [10]; 2.03 (inactive) in experiment [12]; -0.0251 (inactive) in experiment [13]. The z-score in experiment [14] was -7.14 (inactive); in [15], -0.139 (inactive); in experiment [16], 0.432; in experiment [17] it was 1.53 (inactive); in [18], 1.42 (inactive); in [19] it was 2.01. Besides, the z-score in [20] is -0.315.
Turning to `COCCOC(=O)N1C(=O)[C@@]2(c3cc(C#CC4(O)CCCCCC4)ccc31)[C@H](c1ccccc1OCCO)N1[C@H](c3ccccc3)[C@H](c3ccccc3)OC(=O)[C@H]1[C@@H]2C(=O)Nc1nc2ccccc2s1`, the composite z-score in experiment [1] was 0.478; in experiment [5] it was 0.16; in experiment [6], -0.0468; in experiment [7], 1.2; in [8], 0.663; in experiment [9], 1.52. The compound further returned a composite z-score in [11] of -0.105. Besides, the z-score is -4.73 (inactive) in [2]; 0.802 (inactive) in [3]; -1.05 (inactive) in [4]; 2.49 (inactive) in experiment [10]; 3.33 (inactive) in [12]; 0.299 (inactive) in experiment [13]. Further, the z-score is 0.851 (inactive) in [14]; -0.515 (inactive) in experiment [15]; 1.02 in experiment [16]; 1.27 (inactive) in [17]; -0.694 (inactive) in experiment [18]; 0.339 in experiment [19]. Further, the z-score in experiment [20] is -0.997.
As to `Cc1ccc(S[C@]2(C(=O)NCCN3CCOCC3)CC(=O)N(Cc3cc(C(F)(F)F)cc(C(F)(F)F)c3)[C@@H]2c2ccc(CO)cc2)cc1`, the composite z-score in [1] was 0.322; in experiment [5] it was -0.721; in experiment [6] it was -0.0371; in [7] it was -0.847; in experiment [8], -0.521; in experiment [9] it was -0.105. The compound also had a composite z-score in experiment [11] of -0.0576. Besides, the z-score is -2.39 (inactive) in experiment [2]; -0.464 (inactive) in experiment [3]; -1.7 (inactive) in experiment [4]; 2.85 (inactive) in experiment [10]; 1.69 (inactive) in experiment [12]; -0.152 (inactive) in experiment [13]. In addition, the z-score in experiment [14] is -0.468 (inactive); in experiment [15], -1.39 (inactive); in experiment [16] it was 2.65; in experiment [17] it was 0.538 (inactive); in [18], 0.706 (inactive); in experiment [19], 0.754. In addition, the z-score in experiment [20] is 0.422.
As to `COC(=O)C(CC#Cc1ccc2c(c1)[C@]1(C(=O)N2)[C@H](C(N)=O)[C@H]2C(=O)O[C@H](c3ccccc3)[C@H](c3ccccc3)N2[C@@H]1c1ccc(O)cc1)C(=O)OC`, the composite z-score in experiment [1] is -0.156; in experiment [5], -1.09; in experiment [6], -0.504; in experiment [7], -0.372; in [8], 0.488; in experiment [9] it was -0.295. This compound also registered a composite z-score in experiment [11] of -0.696. The z-score was -0.229 (inactive) in [2]; 0.182 (inactive) in experiment [3]; -0.909 (inactive) in [4]; 1.66 (inactive) in experiment [10]; 14.5 (active) in experiment [12]; 1.23 (inactive) in experiment [13]. Besides, the z-score in [14] is 0.974 (inactive); in [15], 0.37 (inactive); in [16] it was 0.331; in [17] it was 1.32 (inactive); in experiment [18], 0.297 (inactive); in [19] it was 1.1. For the same compound, the z-score in [20] was 0.685.
Regarding `CC(CO)N1C(=O)[C@@H]2C3C(=O)OCCC/C=C\[C@H]3OC23C=CCN(Cc2ccccc2)C(=O)[C@@H]13` (stereo not given in full), the composite z-score in experiment [1] was -0.146; in experiment [5] it was -1.03; in experiment [6], -0.31; in experiment [7], -0.462; in experiment [8], -0.276; in experiment [9] it was 0.194. The compound also gave a composite z-score in experiment [11] of -0.24. In addition, the z-score in [2] was -0.182 (inactive); in [3], -0.753 (inactive); in [4], -0.954 (inactive); in experiment [10], 2.52 (inactive); in [12], 0.38 (inactive); in experiment [13], -0.999 (inactive). In addition, the z-score is -0.513 (inactive) in experiment [14]; -0.899 (inactive) in [15]; 0.467 in experiment [16]; 0.456 (inactive) in experiment [17]; -0.322 (inactive) in [18]; 1.36 in experiment [19]. The z-score in experiment [20] is 1.59.
